Consider 66 molecules from PubChem BioAssay AID463173 (ICCB-Longwood Screening Facility, Harvard Medical School, 2010).

The campaign covered roughly 52,000 compounds. About 4,300 (8.3%) were called active. The list comes from a sample in which actives are over-represented; it also holds similar structures and randomly drawn compounds. A number with no mark means an inactive call. Cut-off read from the data, not from the text of the source: active = survival mostly below about 52% (no sharp cut-off); inactive = mostly above about 56%.

This assay relates to DeltatarO mutant. Description: growth inhibition of S. aureus wild type versus tarO mutant, primary screen, teichoic acid synthesis inhibitors, RN4220, OD600 (AID 463173). The note with it: OD600, 18 h, hits give low values, screened at 18.75 µg/mL (by protocol).
Regarding `CCOC(=O)c1c(NC(C)=O)sc2c1CCC2`, the survival is 77%.
For `O=C(NCCc1ccccc1)c1ccc2c(c1)N(Cc1ccccc1Cl)C(=O)c1ccccc1S2` the value was 94%.
`Cc1cc(NC(=O)NCc2ccc3c(c2)CCN3C(=O)c2ccccc2)ccc1Br`: the survival was 116%.
Regarding `O=C1OC(C(=O)Nc2cccc(Br)c2)Cc2ccccc21` (stereo unspecified), the survival is 54%.
Consider `COc1ccc(C2c3c(-c4ccccc4O)n[nH]c3C(=O)N2CCc2ccccc2)cc1` (stereo unspecified), for which the survival is 21% (active).
Take `CCn1cc(/C=C(\NC(=O)c2ccc(OC)cc2)C(=O)NCCCn2ccnc2)c2ccccc21`: the survival is 108%.
Under `O=C(O)c1cccc(Nc2ncnc3ccc(Br)cc23)c1` stands 119%; under `Cc1ccc(NC(=O)CC2Nc3cccc4cccc(c34)NC2=O)cc1` (stereo unspecified), 61%.
`Cc1nc2c(C(=O)NCCc3ccccc3)c[nH]n2c(=O)c1Cc1ccccc1F`: the survival is -13% (active).
In the case of `O=S(=O)(Nc1ccc(-c2ccc(N3CCCC3)nn2)cc1)c1cc(F)ccc1F`, the survival is 96%.
For `N#Cc1ccc(C(=O)N2CCN(c3nc4ccc(F)cc4s3)CC2)cc1` the value was 72%; for `CC(C)c1ccc(Cn2c(COc3ccccc3)nc3ccccc32)cc1`, -1% (active); for `CCc1ccccc1Nc1ncnc2c1nc1n2CCCC1`, 94%.
For the molecule `COc1cccc(CNc2sc3c(c2C(=O)Nc2ccc(OC)cc2OC)CCC3)c1`, the survival was 99%.
For the molecule `Cc1ccccc1OCCCCn1nnc2sc3c(c2c1=O)CCC(C)C3` (stereo unspecified), the survival is 65%.
Turning to `CCN(C(=O)CN(C)S(=O)(=O)c1ccc2c(c1)c(=O)n(C)c(=O)n2C)c1ccc(OC)cc1`, the survival is 90%.
For `CC(C)c1ccccc1Oc1c(C(F)(F)F)oc2c(CN3CCN(C)CC3)c(O)ccc2c1=O` the value was 49%.
Under `CC(C)(C)OC(=O)N1CCC(c2c(C(=O)NCc3ccccn3)cnn2-c2ccccc2)CC1` stands 101%; under `COc1ccc(-c2cc(C(=O)NCCc3ccccc3)c3cc(C(C)C)ccc3n2)cc1`, 76%.
Turning to `CCOCCCNC(=O)c1ccc(-n2c(-c3ccccc3)cc3c2CCCCC3)cc1`, the survival is 49%.
Under `COc1ccc(NC(=O)C2=C(C)Nc3ncnn3C2c2ccccn2)cc1` (stereo unspecified) stands 81%; under `CCOC(=O)N1CCN(C(=O)c2cnn3c(C(F)(F)F)cc(-c4cccc(OC)c4)nc23)CC1`, 68%; under `CC(CNC(=O)c1ccc(CSc2nc3ccncc3n2Cc2ccccc2)cc1)c1ccccc1` (stereo unspecified), 78%.
For `Cc1ccc(CCNc2nc3ccccc3c3nc(-c4ccccc4)nn23)cc1` the value was 44% (active); for `COCCCNC(=O)c1ccc2c(c1)NC(=O)C(C(C)C)N2` (stereo unspecified), 57%; for `CCC(=O)OCCCNc1nc(-c2ccc(Cl)cc2)nc2ccccc12`, -2% (active).
For `COc1ccc(CCNC(=O)c2ccc3c(c2)sc2nc(-c4ccc(C)cc4)cn23)cc1OC`, the survival was 81%.
For `O=C(Nc1ccc(Cl)cc1)c1ccc2oc(=O)n(Cc3ccccc3)c2c1` the value was 67%.
For `CC(C)(C)NC(=O)c1cccc(NC(=O)c2ccco2)c1`, the survival was 101%.
Turning to `CC(C)Nc1ccc(-c2nc(-c3ccncc3)no2)cc1[N+](=O)[O-]`, the survival is 79%.
As for `CC(=O)Nc1ccc(/C=C/c2noc(-c3ccccc3O)n2)cc1`, the survival is 75%.
For `Cc1sc2c(c1C)c(=O)n(-c1ccc(Cl)cc1)c(=O)n2Cc1cc(=O)n2cc(Br)ccc2n1`, the survival is 76%.
Under `CCCNC(=O)C1CCN(Cc2cc3ccccc3n2Cc2ccccc2)CC1` stands 87%; under `CCN(c1ccccc1)S(=O)(=O)c1nnc(NC(=O)COc2ccccc2F)s1`, 31% (active); under `COc1ccc(-c2cc(C(=O)Oc3cccc(C)c3C)c3ccccc3n2)cc1`, 31% (active).
For `COc1ccccc1NC(=O)N1c2ccccc2Sc2ccccc21`, the survival was -6% (active).
Under `CCc1c(C)sc2c1CCN(C(=O)Nc1ccc(F)c(Cl)c1)C2c1ccc(F)cc1` (stereo unspecified) stands 46% (active); under `Cc1ccccc1NC(=O)C(=O)NCC1(c2ccccc2)CCCC1`, 73%; under `COC(=O)c1ccc(NC(=O)CSc2nc3ccc(OC)cc3[nH]2)cc1`, 184%.
As for `COC(=O)c1ccc(NC(=O)c2cc3cc4ccc(OC)c(Cl)c4nc3s2)cc1`, the survival is 98%.
For `CC(=O)N(Cc1cccnc1)Cc1cc2cc3c(cc2[nH]c1=O)OCCO3` the value was 84%; for `CCOC(=O)c1oc2ccccc2c1CN(C)CCc1ccccc1`, 70%; for `O=C(O)c1ccc2oc(=O)n(Cc3ccccc3)c2c1`, 94%.
Under `Brc1ccc(NCc2ccco2)cc1` stands 96%; under `COc1cc(NC(=O)Cn2cc(C(=O)c3ccc(F)cc3)c(=O)c3ccc(C)nc32)cc(OC)c1`, 74%.
Take `CCOC(=O)c1cc2c(=O)n3ccccc3nc2n(CC2CCCO2)c1=NC(=O)c1ccc(OC)cc1OC` (stereo unspecified): the survival was 38% (active).
Under `O=C(Nc1nncs1)C1c2ccccc2Oc2ccccc21` stands 108%.
Under `COc1ccc(-n2c(SCc3nc(-c4ccc(Cl)cc4)no3)nnc2-c2ccncc2)cc1` stands 49% (active).
Under `COc1ccc(C2=C(C)C(N3CCC(C(=O)NCc4ccc(C)o4)CC3)=NS2(=O)=O)cc1` stands 74%; under `COc1cccc(C(=O)Nc2ccc3oc(-c4cccc5c(Br)cccc45)nc3c2)c1`, 59%.
As for `COc1ccc(S(=O)Cc2ccc(C(=O)N3CCN(c4cccc(C)c4C)CC3)o2)cc1` (stereo unspecified), the survival was 79%.
Under `CCOc1ccccc1N1CC(c2nc3ccccc3n2CCOc2ccccc2OC)CC1=O` (stereo unspecified) stands 95%.
Regarding `Cc1ccc(NC(=O)c2sc3nc(-c4ccc(F)cc4)cn3c2C)c(C)c1`, the survival is 81%.
In the case of `Cc1ccc2nc(NC(=O)c3ccc(S(=O)(=O)N4CCC(C)CC4)cc3)sc2c1`, the survival was 93%.
Consider `Nc1nnc(SCc2ccccc2)s1`, for which the survival is 49% (active).
For the molecule `CCOc1ccc(S(=O)(=O)Nc2ccc(OC)c(Cl)c2)c2cccnc12`, the survival was 70%.
As for `COc1cc(C(=O)Nc2nc3c(s2)Cc2c(Br)ccc(OC)c2-3)cc(OC)c1OC`, the survival is 36% (active).
`Cn1c(SCC(=O)O)nc2ccccc21`: the survival was 109%.
For the molecule `COc1ccc2c(c1)c1c(c(=O)n(Cc3ccccc3)c(=O)n1CC(=O)NCc1ccccc1)n2C`, the survival is 91%.
For the molecule `COC(=O)c1ccccc1N(C)S(=O)(=O)c1cc2c3c(c1)CC(=O)N3CCC2`, the survival was 78%.
On to `CCOc1ccccc1NC(=O)C(=O)NCCc1sc(-c2cccc(F)c2)nc1C`, for which the survival was 90%.
In the case of `CC(C)c1ccc2oc(-c3ccc(NC(=O)c4cc5ccccc5o4)cc3)nc2c1`, the survival is 48%.
In the case of `Cc1ccc(C(=O)Oc2c(S(=O)(=O)c3ccccc3)c(C)nn2-c2ccccc2)cc1`, the survival is 90%.
On to `CCc1nc2ccccc2n1CC(C)C(=O)O` (stereo unspecified), for which the survival is 96%.
For `CN1CC(C(=O)O)CC1=O` (stereo unspecified), the survival was 83%.
Under `CCSC(=C(C#N)C#N)c1cc2c([nH]1)CCCC2` stands 45% (active).
